Test results taken from the supplement of paper PMC6555819.

Assays:
Test in all cases: PBM binding z-score (relative to random genomic background probes); higher = stronger binding; sequences stand for … in GC…GCGATTGACAGCGTAGAATGAAGG
[1] = test system: RARb homodimer (NR concentration 270 nM)
Outline: (§1)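 Antibodies against each partner of ligand-free nuclear receptor dimers (one per run) detected binding on custom Agilent 4×180K protein-binding microarrays after 1 h incubation. The double-stranded probes had 34-nt variable regions carrying direct-repeat seeds, single-nucleotide variants, half-site ablations and random human genomic background sequences. Binding z-scores, from regression-normalized fluorescence, use the random background probes as reference.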

[2] = test system: RARg:RXRa (NR concentration 270 nM, RXRa partner concentration 90 nM)
Outline: as §1

[3] = test system: RARg homodimer (NR concentration 270 nM)
Outline: as §1

[4] = test system: RXRa DBDmut IVT, anti-RXR (DBD mutation: RXRa K156A/R161A, NR concentration 90 nM)
Outline: as §1

[5] = test system: RXRa homodimer (NR concentration 180 nM)
Outline: as §1

[6] = test system: THRa:RXRa (NR concentration 90 nM, RXRa partner concentration 90 nM)
Outline: as §1

[7] = test system: THRa homodimer (NR concentration 90 nM)
Outline: as §1

[8] = test system: VDR:RXRa (NR concentration 270 nM, RXRa partner concentration 90 nM)
Outline: as §1

[9] = test system: VDR homodimer (NR concentration 270 nM)
Outline: as §1

Row | Sequence | PBM binding z-score [1] | PBM binding z-score [2] | PBM binding z-score [3] | PBM binding z-score [4] | PBM binding z-score [5] | PBM binding z-score [6] | PBM binding z-score [7] | PBM binding z-score [8] | PBM binding z-score [9]
1 | CGAACTAGCTCATCCAGGACAGTGAATACATTGA | 0.118 | -0.191 | 0.156 | 0.64 | 0.0877 | 1 | 0.936 | -0.134 | 0.271
2 | CGAACGAGGGCAGGAGTTGATAGCAAATGCCGAT | 0.754 | 0.906 | 1.13 | 0.67 | 0.365 | 0.403 | -0.595 | -0.167 | 0.281
3 | TCTTGTAGATCAAAGGTTAAGAGAGCCGAAGCCT | 1.45 | 1.84 | 0.766 | 0.28 | 3.32 | 1.18 | -0.582 | 1.29 | -0.415
4 | TAGCCTAGGTCATGAGGGCCAGTATAGTGTCGGC | 3.01 | 4.06 | 4.57 | 0.234 | 3.23 | 3.04 | 0.958 | 3.51 | 0.404
5 | TCTAGCAGGCCAGAAGGTCACTCAAGAGGTACGG | 3.87 | 3.95 | 3.46 | 0.459 | 3.15 | 2.28 | 0.225 | 2.16 | 1
6 | TGTTGTAGATCAGCAGGTTAAGAAAGCTGGCCAA | -0.378 | -0.266 | -0.294 | -1.38 | -0.118 | -0.32 | -1.04 | -0.372 | -0.583
7 | ATCTCTAGGTAACAAGTTCAGTAAAAGAGAGGAC | 2.18 | 1.21 | 1.6 | 1.08 | 1.1 | 1.85 | 1.12 | 1.96 | 2.15
8 | GCTAGCAGCCCATTTGGGTCACTCAATGACGGGC | 1.07 | 0.319 | 0.556 | -0.892 | 0.587 | 1.24 | 0.119 | -0.389 | -0.375
9 | CGAACTAGGTCATTTACAGGACAGTGAATAGTAA | 2.66 | 4.82 | 4.09 | 2.58 | 2.38 | 2.89 | 0.896 | 2.14 | 1.75
10 | AGAACGAGGGCAATGAGTTGATACCACGGGTGGC | 0.985 | 1.02 | 1.7 | 2.06 | 0.987 | 0.993 | -0.484 | 5.25 | 3.27
11 | GCAGACAGGTGAAACGCGGGTAACTCAGGGTGGC | 0.366 | 0.785 | 0.319 | -0.6 | 0.631 | 1.64 | -0.533 | -0.339 | -0.362
12 | TCATATAGGTAAAGGCGAAAGTCGAACGATATGA | -0.012 | 0.425 | 0.439 | 0.563 | 0.727 | -0.186 | -0.507 | 0.324 | -0.251
13 | GCGACTGCGGCATCAGCAGGTTACCATAACTTAA | 0.0981 | -0.378 | -0.604 | -0.332 | 0.0443 | 0.0329 | 0.0125 | -0.5 | -0.566
14 | GCTAGTTGGTCACTAAAAGGTCACACACCGGTCG | 5.51 | 5.78 | 5.45 | 0.465 | 5.16 | 3.61 | 1.7 | 4.17 | 2.13
15 | ATACCAAGGTGATCATGAGGTCGTTGATACTAAC | 1.85 | 2.23 | 1.18 | 1.08 | 1.75 | 3.55 | 2.94 | 3.38 | 3.15
16 | CCTTCTGGGCCATCAGGTCATTGATATCAACGTT | 2.61 | 2.3 | 2.36 | 0.59 | 1.46 | 3.19 | 2.98 | 1.81 | 1.83
17 | CCTGCTAGATCATGGTCAGCTAATCTACAGTATG | -0.429 | -0.127 | 0.142 | 0.516 | -0.185 | -0.68 | -1.23 | -0.447 | -0.86
18 | TCTTGTAGATCAACAGGAGGTTAAGCAAGATCGA | 0.427 | 0.916 | 0.301 | 0.224 | 1.01 | 1.24 | -0.612 | 0.529 | -0.456
19 | TCTAGTTTGTCACGGAGGTCACACACGACGGGTA | 4.23 | 4.3 | 4.16 | 1.65 | 4.54 | 3.6 | 2.96 | 4.63 | 3.15
20 | CCTATCAGGCCAGGGTCACTCAAGCATTTCGCTT | 2.88 | 3.19 | 2.62 | 0.325 | 3.65 | 3.19 | 1.36 | 2.73 | 1.33
21 | ATATGTAGGTTACATCCGGGTCACTCAGGCTATG | 3.14 | 3.8 | 2.2 | 0.745 | 3.03 | 3.94 | 2.97 | 3.71 | 2.29
22 | CCGACTGGCGCAAAGGTTACCATACTCAGTACGA | 1.81 | 1.62 | 0.821 | 0.55 | 2.11 | 1.35 | -0.0334 | 0.854 | -0.00484
23 | CGAAATAGGTCAGAACAGGACAGTGAAGGATGAT | 2.82 | 3.36 | 4.15 | 0.269 | 2.42 | 4.13 | 0.228 | 1.71 | 0.382
24 | CCTACTGGGGCAAGGTCATTGATCAGTCAAAGCA | 3.3 | 4.12 | 3.61 | 1.28 | 3.54 | 3.25 | 1.6 | 3.59 | 3.27
25 | ATTAGCAGGCCAAGGGTCACTCAAGATTAGTCCG | 3.64 | 4.22 | 3.71 | 0.43 | 4.3 | 2.7 | 0.321 | 2.92 | 0.941
26 | ACTAGCAGGCCAAGTTTGGGTCACTCATACAAAG | 2.32 | 2.26 | 1.53 | -0.0603 | 0.947 | 2.47 | 1.27 | 0.68 | 0.331

Row | Sequence | PBM binding z-score [1] | PBM binding z-score [2] | PBM binding z-score [3] | PBM binding z-score [4] | PBM binding z-score [5] | PBM binding z-score [6] | PBM binding z-score [7] | PBM binding z-score [8] | PBM binding z-score [9]
27 | ATCGAAAGGTCGAGGTTAGTATAGAGAAAGGGAA | 2.8 | 4.49 | 4.52 | 1.18 | 4.37 | 2.51 | 0.341 | 2.75 | 0.514
28 | TCTCGGAGGAGACGAAGGTCAGAGCTTTCCAGAG | 2.74 | 1.88 | 1.77 | -0.234 | 1.63 | 1.11 | -0.507 | 0.483 | -0.413
29 | GCTCGGAGGACAAGGTCAGAGTTTTGTCCGTAGA | 3.25 | 3.1 | 3.94 | 0.706 | 2.55 | 3.11 | 1.72 | 1.65 | 0.974
30 | TCTAGCAGGCCAGAGGGACACTCAAGAGGTACGG | 0.146 | -0.0485 | 0.179 | -0.19 | 0.112 | -0.54 | -0.905 | -0.463 | -0.834
31 | AATACAGGGTCATCGTTGGCCAGAGTACGCACAG | 3.58 | 5.68 | 5.14 | 3.53 | 6.56 | 3.95 | 1.53 | 5.13 | 3.86
32 | TTACCAAGGTGAAGGTCGCTGATCCCTCTGTAGA | 2.03 | 1.72 | 1.7 | -0.269 | 1.85 | 2.41 | 0.612 | 0.493 | -0.248
33 | AGAATGAGGTTACCCAAGATCAGGGAAACGCTTG | 0.82 | 1.93 | 1.6 | 1.06 | 2.36 | 3.28 | 0.843 | 1.55 | 0.242
34 | GCTAGTTGGTCCGTAAAAGGTCACACACCGGTCG | 5 | 5.04 | 4.7 | 0.491 | 5.6 | 3.5 | 1.82 | 3.97 | 1.94
35 | ACTTACGGGCCAACGAGGTTATAGCACGCGTATA | 1.08 | 0.977 | 0.949 | 0.889 | 1.01 | 1.76 | 0.399 | 3.84 | 1.31
36 | GCTGCTAGGTCAGGTTGGTCAGCTATCGGGTACG | 2.73 | 2.44 | 3.56 | 0.759 | 0.93 | 1.84 | 0.785 | 0.576 | 0.204
37 | CCTACTGGGCCAAAGTTCATTGATTCCAATGCTC | 3.34 | 3.23 | 2.56 | 2.37 | 2.73 | 1.44 | 0.0374 | 3.24 | 3.96
38 | CCTCGGAGGCCAACAGGAGGTCAGAGCTGCCAGA | 3.63 | 4.76 | 3.41 | -0.221 | 2.34 | 2.41 | 0.431 | 2.07 | 0.821
39 | ATACCAAGGTGATCGTGAGGTCATTGATACTAAC | 4.17 | 4.94 | 3.31 | 1.63 | 3.99 | 4.6 | 4.6 | 5.31 | 4.77
40 | ATCGAAAGGTCGACGGGGTGAGTATACACCGTTT | 3.14 | 4.6 | 4.63 | 1.61 | 5.07 | 3.57 | 0.568 | 5.62 | 1.7
41 | CGTCCAAGGTCAGAGATGTCAGTGAATGCCGAGT | 3.66 | 4.35 | 5.29 | 2.72 | 3.3 | 3.29 | 1.9 | 3.64 | 1.82
42 | TAGCCTAGGTTATTCAGGGGCCAGTATAGAAAGC | 0.985 | 3.15 | 0.714 | -0.074 | 0.459 | 1.93 | -0.239 | 0.101 | -0.459
43 | AGTCAAAGTTCACTCGGTAACGTAAGATTCAGCT | 3.89 | 4.91 | 5.79 | 4.02 | 3.83 | 1.79 | -0.0176 | 4.31 | 4.11
44 | CGAACTAGGTCAGAACAGGACAGTGAGGGATGAT | 2.12 | 2.44 | 3.18 | 0.709 | 1.47 | 3.57 | 0.102 |  | -0.141
45 | TCGTATAGGTAAAGGTGAAAGTCGAACGATATGA | 1.77 | 1.52 | 1.35 | 0.714 | 2.12 | 1.24 | -0.212 | 0.788 | 0.0316
46 | TATACAGGGTCAAAGGCCAGAGTTCGAATGTCGA | 3.91 | 5.81 | 5.41 | 3.27 | 7.53 | 3.61 | 1.03 | 5.34 | 4.77
47 | GCGACTGGGGCAAAGCAGGTTCCCATAAGGTTGG | 0.109 | -0.179 | 0.0897 | -0.512 | -0.314 | 1.38 | -0.261 | -0.543 | -0.513
48 | GCTGCTATGTCAGGTTGGTCAGCTAACGGGTACG | 0.477 | -0.153 | 0.0688 | 0.041 | -0.315 | -0.187 | -0.332 | -0.421 | -0.186
49 | TTACCAATGTGAGCTGAGGTCGTTGATCCAACTC | 0.861 | 0.247 | -0.299 | 0.122 | 0.752 | 3.25 | 1.54 | 1.78 | 2.7
50 | CCTACTGTGCCATCAGGTCATTGATATCAACGTT | 2.98 | 2.18 | 1.93 | 1.69 | 1.53 | 3.64 | 3.95 | 2.56 | 2.39
51 | ATCTCTAGGTAAAGATAGTGCAGTGAATGCAAAT | -0.372 | 0.0561 | 0.36 | -0.368 | 0.254 | 0.223 | -0.337 | 0.0652 | -0.144
52 | CGTCGAAGGTCAAAGGTCAGTGAAGAGATGACGG | 5.17 | 8.72 | 7.78 | 3.05 | 9.99 | 4.58 | 0.832 | 6.4 | 2.54
